# Data reported in PubChem BioAssay.
# The source made the active and inactive calls. Rule as the data show it, unless noted: active = inhibition above about 80%; inactive = the rest.
# Columns and labels:
# [1] = hESC survival regulators, cell-based (AID 493140; call rule not given here;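 also: cells exposed to compounds for four days before counting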); settings: human embryonic stem cell survival screen; stronger effect = higher value
# [2] = liver-stage malaria parasite growth inhibition, primary screen, cell-based, HepG2, luciferase luminescence, HepG2 viability (AID 624349; in the data active = parasite load remaining mostly below about 12%, no sharp cut-off; inactive = mostly above about 10%;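 also: 100% = mean of DMSO negative control wells on the same plate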); settings: P. berghei liver stage in HepG2, luciferase luminescence, concentration not given here; parasite load remaining: stronger effect = lower value; viability: measured here: HepG2 viability without parasites
# [3] = sensitizers of A549 cells to miR-34 induction, primary screen, imaging, A549 dox-inducible miR-34, nuclei and caspase counts (AID 1347080;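 active = compounds whose cell count with miR-34 switched on is under 0.7 times the count with it off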); settings: A549 miR-34 inducible, Hoechst nuclei count, 48 h
# [4] = survival rescue of mitochondrial mutant cells in low glucose, primary screen, MELAS cybrids, Rieske KO mouse fibroblasts, CellTiter-Glo (AID 1508586;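 active = mean z-score across replicates of 1.96 or higher in either the MELAS or the Rieske mutant cell line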;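 also: z relative to plate mean and SD of compound and empty wells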)
# [5] = LFS_MB_P medulloblastoma growth inhibition, cell-based, chromothripsis tumors, cisplatin or BGB combos (AID 1671449); settings: LFS_MB_P medulloblastoma cells;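 also: cells exposed for 96 hours; 0% = vehicle DMSO and 100% = killing by high DMSO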
# [6] = HDN33 neuroblastoma growth inhibition, cell-based, chromothripsis tumors, cisplatin or BGB combos (AID 1671450); settings: HDN33 neuroblastoma cells, stronger effect = higher value;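 also: cells exposed to compound for four days; 0% = vehicle DMSO and 100% = cell killing by high DMSO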
# [7] = ICB984 medulloblastoma cell growth inhibition, synergistic combos for chromothripsis tumors, cisplatin or BGB combos (AID 1671451; call rule not given here;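 also: cells exposed for 96 hours before readout; 0% = vehicle DMSO and 100% = killing by high DMSO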); settings: ICB984 medulloblastoma cells, drug combinations, stronger effect = higher value
# [8] = LFS_MB_1R medulloblastoma cell growth inhibition, synergistic combos for chromothripsis tumors, cisplatin or BGB combos (AID 1671452); settings: LFS_MB_1R medulloblastoma cells, stronger effect = higher value;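 also: cells exposed for 96 hours before readout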
# [9] = HTB85 osteosarcoma cell growth inhibition, synergistic combos for chromothripsis tumors, BGB or cisplatin IC20 combos (AID 1671453); settings: HTB85 osteosarcoma cells, drug combinations, stronger effect = higher value;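 also: cells exposed for 96 hours before readout; 0% = vehicle DMSO and 100% = high DMSO killing control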
# [10] = CRL2098 osteosarcoma cell growth inhibition, synergistic combos for chromothripsis tumors, BGB or cisplatin IC20 combos (AID 1671454); settings: CRL2098 osteosarcoma cells, drug combinations, stronger effect = higher value;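 also: cells exposed for 96 h before readout; 0% = vehicle DMSO and 100% = killing by high DMSO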
# [11] = HD-MB03 medulloblastoma cell growth inhibition, synergistic combos for chromothripsis tumors, BGB or cisplatin IC20 combos (AID 1671455; in the data active = inhibition above about 83%;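 also: 0% = vehicle DMSO and 100% = high DMSO as cytotoxic control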); settings: HD-MB03 medulloblastoma cells, stronger effect = higher value
# [12] = UWB1.289 ovarian carcinoma cell growth inhibition, synergistic combos for chromothripsis tumors, BGB or cisplatin combos (AID 1671456); settings: UWB1.289 ovarian carcinoma cells, stronger effect = higher value;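 also: cells exposed to compound for four days; 0% = vehicle DMSO and 100% = killing by high DMSO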
# [13] = LFS_MB_2R medulloblastoma cell growth inhibition, synergistic combos for chromothripsis tumors, cisplatin combos (AID 1671457); settings: LFS_MB_2R medulloblastoma cells, stronger effect = higher value;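 also: cells exposed to compound for four days before readout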
# [14] = MDA-MB-436 breast carcinoma cell growth inhibition, synergistic combos for chromothripsis tumors, BGB or cisplatin combos (AID 1671458; call rule not given here;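 also: cells exposed for 96 hours; 0% = vehicle DMSO and 100% = killing by high DMSO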); settings: MDA-MB-436 breast carcinoma growth inhibition, drug combinations, stronger effect = higher value
# [15] = UWB1.289_BRCA1 ovarian cancer growth, cell-based, BGB or cisplatin combinations (AID 1671459); settings: UWB1.289 BRCA1 ovarian carcinoma, drug combinations, stronger effect = higher value
# [16] = human astrocyte viability loss, single and combined drugs, cytotoxicity control for chromothriptic childhood tumor combination screen, cell-based, BGB or cisplatin IC20 combos (AID 1671460); settings: Human astrocytes, drug combinations, stronger effect = higher value;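 also: cells exposed to compounds for 96 hours before viability readout; 0% = vehicle and 100% = killing control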
# [17] = growth inhibition of BT084 medulloblastoma cells, cell-based, ICGC_MB145, cisplatin and BGB IC40 combos (AID 1671461); settings: drug combinations, stronger effect = higher value;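 also: cells exposed to drugs for 96 hours; 0% = vehicle DMSO and 100% = high DMSO full killing control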
# [18] = growth inhibition of RCMB18 medulloblastoma cells, cell-based, cisplatin and BGB IC40 combos (AID 1671462); settings: stronger effect = higher value;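 also: cells exposed to compound for four days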
# [19] = growth inhibition of CRL1545 osteosarcoma cells, cell-based, cisplatin and BGB IC20 combos (AID 1671464); settings: stronger effect = higher value;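 also: cells exposed to compound for 96 hours before readout; 0% = vehicle DMSO and 100% = high DMSO killing control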
# [20] = stronger effect = lower value, cell number ratio, induced over uninduced
# [21] = measured here: relative caspase fold change +Dox/-Dox
# [22] = measured here: total cells with miR-34 induction, stronger effect = lower value
# [23] = measured here: total cells without miR-34 induction
# [24] = MELAS cybrid survival, CellTiter-Glo 48 h, stronger effect = higher value
# [25] = Rieske KO mouse fibroblast survival, CellTiter-Glo 72 h
# [26] = measured here: combination with BGB IC40, at 0.05 µM
# [27] = measured here: with BGB IC20 combination, at 0.5 µM
# [28] = measured here: with cisplatin IC20 combination, at 0.5 µM
# [29] = measured here: combination with cisplatin, at 0.5 µM
# [30] = measured here: combination with cisplatin, at 5 µM
smiles,measurement,setting,value
CC(=O)N(CC(C)C(=O)O)c1c(I)cc(I)c(N)c1I (stereo not drawn),survival,[1],3.33 (inactive)
same,parasite load remaining,[2],76.2% (inactive)
same,viability,[2],95.9%
same,fold change,[3]; [20],0.901 (inactive)
same,fold change,[3]; [21],1.42
same,cell count,[3]; [22],9460
same,cell count,[3]; [23],10500
same,z-score,[4]; [24],0.846 (inactive)
same,z-score,[4]; [25],0.109
COc1ccccc1S(=O)(=O)Nc1ccc2c(c1)CN(C)C(=O)N2,fold change,[3]; [20],1.02 (inactive)
same,fold change,[3]; [21],0.364
same,cell count,[3]; [22],6410
same,cell count,[3]; [23],6310
same,z-score,[4]; [24],0.202 (inactive)
same,z-score,[4]; [25],-0.445
same,inhibition,"[5]; at 0.5 µM, stronger effect = higher value",-27% (inactive)
same,inhibition,"[5]; measured here: combination with BGB IC20, at 0.005 µM",-35.7%
same,inhibition,"[5]; measured here: combination with BGB IC40, at 0.005 µM",-46.6%
same,inhibition,[5]; [26],-41.2%
same,inhibition,"[5]; measured here: combination with cisplatin, at 0.5 µM, stronger effect = higher value",-73.8%
same,inhibition,"[5]; measured here: combination with cisplatin, at 5 µM, stronger effect = higher value",27.9%
same,inhibition,"[6]; BGB combo, at 5 µM",10.4%
same,inhibition,[6]; at 0.5 µM,-28.2% (inactive)
same,inhibition,"[6]; cisplatin combo, at 5 µM",19.3%
same,inhibition,[6]; [27],-28.2%
same,inhibition,[6]; [28],-25.5%
same,inhibition,"[6]; single agent, at 5 µM",26.1%
same,inhibition,"[7]; BGB IC20 combo, at 0.005 µM",0.625%
same,inhibition,"[7]; BGB IC40 combo, at 0.005 µM",-32.2%
same,inhibition,"[7]; BGB IC40 combo, at 0.05 µM",2.94%
same,inhibition,[7]; at 0.5 µM,-27.9% (inactive)
same,inhibition,"[7]; cisplatin combo, at 0.05 µM",-1.96%
same,inhibition,"[7]; cisplatin combo, at 0.5 µM",-28%
same,inhibition,"[7]; cisplatin combo, at 5 µM",-22.2%
same,inhibition,"[7]; measured here: 5 uM single agent, at 5 µM",-15.3%
same,inhibition,[8]; at 0.5 µM,-15.2% (inactive)
same,inhibition,[8]; [26],-24.6%
same,inhibition,[8]; [29],-10.4%
same,inhibition,[8]; [30],42.8%
same,inhibition,[9]; at 0.5 µM,-7.92% (inactive)
same,inhibition,"[9]; measured here: with BGB IC20, at 0.5 µM",9.14%
same,inhibition,"[9]; measured here: with BGB IC20, at 5 µM",38.2%
same,inhibition,"[9]; measured here: with cisplatin IC20, at 0.5 µM",-13.9%
same,inhibition,"[9]; measured here: with cisplatin IC20, at 5 µM",31.4%
same,inhibition,"[9]; single agent, at 5 µM",32.5%
same,inhibition,[10]; at 0.5 µM,-31.4% (inactive)
same,inhibition,"[10]; measured here: combination with BGB at IC20, at 0.5 µM",0.952%
same,inhibition,"[10]; measured here: combination with cisplatin at IC20, at 0.5 µM",-85.9%
same,inhibition,[11]; at 0.5 µM,-5.44% (inactive)
same,inhibition,"[11]; measured here: combo with BGB at IC20, at 0.5 µM",-9.22%
same,inhibition,"[11]; measured here: combo with cisplatin at IC20, at 0.5 µM",-6.26%
same,inhibition,[12]; at 0.5 µM,-14.3% (inactive)
same,inhibition,"[12]; measured here: inhibition with BGB combination, at 0.05 µM",-45%
same,inhibition,"[12]; measured here: inhibition with cisplatin combination, at 0.05 µM",-24.9%
same,inhibition,[13]; at 0.5 µM,-17.7% (inactive)
same,inhibition,[13]; [29],-4.41%
same,inhibition,[13]; [30],24.4%
same,inhibition,[14]; at 0.5 µM,-11.9% (inactive)
same,inhibition,"[14]; measured here: BGB combination, at 0.5 µM",-2.15%
same,inhibition,"[14]; measured here: BGB combination, at 5 µM",-5.52%
same,inhibition,"[14]; measured here: cisplatin combination, at 0.5 µM",-32.4%
same,inhibition,"[14]; measured here: cisplatin combination, at 5 µM",-10.1%
same,inhibition,"[15]; BGB combination, concentration series, at 5 µM",37.7%
same,inhibition,[15]; at 0.5 µM,-12% (inactive)
same,inhibition,"[15]; cisplatin combination, concentration series, at 5 µM",55.6%
same,inhibition,[16]; at 0.5 µM,9.7% (inactive)
same,inhibition,"[16]; measured here: combo with BGB IC20, at 0.5 µM",13.1%
same,inhibition,"[16]; measured here: combo with cisplatin IC20, at 0.5 µM",4.75%
same,inhibition,[17]; at 0.5 µM,-13.5% (inactive)
same,inhibition,"[17]; cisplatin combination, at 0.5 µM",-9.06%
same,inhibition,"[17]; cisplatin combination, at 5 µM",15.1%
same,inhibition,"[17]; measured here: BGB IC40 combination 0.05 uM, at 0.05 µM",-35.9%
same,inhibition,"[17]; single agent, at 5 µM",28.1%
same,inhibition,[18]; at 0.5 µM,-15.3% (inactive)
same,inhibition,"[18]; cisplatin combo, at 5 µM",7.58%
same,inhibition,"[18]; measured here: BGB IC40 combination, at 0.05 µM",-26.3%
same,inhibition,[18]; [29],-32.4%
same,inhibition,"[18]; single agent, at 5 µM",7.98%
same,inhibition,[19]; at 0.5 µM,-26.6% (inactive)
same,inhibition,[19]; [27],-39.9%
same,inhibition,[19]; [28],-21.9%
same,inhibition,"[19]; single agent, at 0.05 µM",-32%
same,inhibition,"[19]; single agent, at 5 µM",6.08%
